NLRP3 yeast inh – NALP3 inflammasome inhibitors in reconstituted yeast, primary screen, luminescence, uHTS. Yeast reconstituted NLRP3/ASC/caspase-1, beta-gal luminescence, 24 h. inhibition, % at 10 µM. hit rate 0.39% among 330,000. AID 2825, 2010;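 active means inhibition of 50% or more; inactive means inhibition below 50%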
PfHsp90 set2 – growth inhibition of PfHsp90-expressing yeast, primary screen, antimalarial PfHsp90 inhibitor project, S. cerevisiae, BacTiter-Glo luminescence, single point, set 2; AID 504621, 2011; BacTiter-Glo ATP, 48 h; yeast lacking PDR1 and PDR3 efflux regulators; hit rate 0.32% among 310,000; inhibition, % at 9.4 µM;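 active means every replicate shows inhibition above about 80%, whatever the replicate mean, limit read from the data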
tim23-1 inh – growth inhibitors of tim23-1 mutant yeast, primary screen, luminescence, uHTS; S. cerevisiae tim23-1 growth, BacTiter-Glo luminescence, 24 h; inhibition, % at 20 µM; hit rate 1.3% among 330,000; AID 463212, 2010;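 active means growth inhibition of the mutant yeast at or above 50%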;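 further: temperature-sensitive mutant grown at 25 °C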
tim10-1 inh – growth inhibitors of tim10-1 mutant yeast, primary screen, luminescence, uHTS; inhibition, % at 20 µM; S. cerevisiae tim10-1 ts strain growth, BacTiter-Glo, 24 h; hit rate 2.2% among 330,000;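 active means inhibition of at least 40%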;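 further: mutant grown at 25 °C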
SKKanGAS inh – S. pyogenes SKKanGAS growth inhibitors in kanamycin, primary screen, streptokinase expression inhibitor project, SKKanGAS strain, BacTiter-Glo luminescence. 6 h. inhibition, % at 7.5 µM. hit rate 1.3% among 300,000. AID 1662, 2009;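 active means mean replicate score, as percent of positive control median, at least 50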;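 further: strain carries kanamycin resistance gene driven by streptokinase promoter and grows in 40 µg/ml kanamycin; loss of luminescence reflects streptokinase promoter inhibition or plain growth inhibition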
TIM10 inh – growth inhibitors of isogenic TIM10 control yeast, primary screen, counter-screen for tim10-1 yeast inhibitor project, luminescence, uHTS; inhibition, % at 10 µM; hit rate 1.4% among 330,000; S. cerevisiae TIM10 strain growth, BacTiter-Glo luminescence, 24 h;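 active means inhibition of 40% or more at the single tested concentration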;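 further: wild-type TIM10 isogenic control strain grown at permissive 25 °C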
tim23-1 confirm – tim23-1 mutant yeast growth inhibitors, confirmation, luminescence, single concentration; shares compounds with tim23-1 inh; S. cerevisiae tim23-1 growth, BacTiter-Glo luminescence, 24 h; inhibition, % at 20 µM; hit rate 83% among 4,400;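 active means inhibition above about 39% in either of two replicate wells at 20 µM, limit read from the data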;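 further: temperature-sensitive tim23-1 mutant grown at 25 °C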
Large screens that a line does not name were inactive (follow-up assays come after a bar, where shown). This is a sample that favours compounds with a hit; in the whole collection about 4.6% have one here.

Cc1cc(C(=O)OCC(=O)N(C)c2c(N)n(Cc3ccccc3)c(=O)[nH]c2=O)c(C)n1-c1ccccc1	none (no result: SKKanGAS inh)
O=C(NC(=S)NNC(=O)c1cnccn1)c1ccc(F)cc1	none
Cc1ccc(C(=O)Nc2cccc(C(F)(F)F)c2)cc1NC(=O)c1c[nH]c2cc(C(F)(F)F)ccc2c1=O	none (no result: SKKanGAS inh)
CCOc1ccc(NC(=S)N/N=C(\C)Cc2ccc(OC)cc2)cc1	none
CCN1C(=O)[C@H]2[C@@H](c3ccc(C)cc3)N3C(=O)N(c4ccc(C(F)(F)F)cc4)C(=O)[C@@]3(Cc3ccccc3)[C@H]2C1=O	none
COc1ccccc1C(=O)NCCC(=O)Nc1ccc(OC(F)(F)F)cc1	none
Cc1cc(C)c2nc(SCC(=O)NCC3CCCO3)c(C#N)cc2c1 (stereo not given)	none
O=C(Nc1ccc(S(=O)(=O)N2CCCC2)cc1)c1ccc([N+](=O)[O-])o1	tim23-1 inh 52 (no result: SKKanGAS inh) | tim23-1 confirm 34
COc1ccc(CNC(=S)N/N=C(/C)c2ccccc2)cc1	none (no result: PfHsp90 set2)
Cc1nc2ccccc2c(=O)n1/N=C/c1ccc(N(C)C)cc1	none
Cc1nc2ccccc2c(=O)n1/N=C/c1cc(Br)ccc1O	tim23-1 inh 69 | tim23-1 confirm 76
Cc1ccccc1[C@]1(C)ON(c2ccccc2C(F)(F)F)C1=O	tim23-1 inh 53 (no result: PfHsp90 set2, SKKanGAS inh) | tim23-1 confirm 58
O=C(CSc1nnnn1C1CCCC1)c1ccc2c(c1)OCCO2	tim23-1 inh 53 | tim23-1 confirm 46
Clc1ccc(-c2cn3cccnc3n2)cc1Cl	tim23-1 inh 54 | tim23-1 confirm inactive
COC(=O)c1cccc(NC(=O)c2ccc(OC)c(Cl)c2)c1	tim23-1 inh 57 (no result: PfHsp90 set2) | tim23-1 confirm 48
Cc1csc2nc(O)c(C(=O)NC3CCCCC3C)c(=O)n12 (stereo not given)	tim23-1 inh 66.5 (no result: PfHsp90 set2) | tim23-1 confirm 44.4
CC1=NOC2(C1)N(C)c1ccccc1C2(C)C (stereo not given)	none
CN(c1ccccc1)c1ccc(/C=N/N2CCOCC2)cc1	none
CCn1c(-c2c(Cl)c(C)nn2C)n[nH]c1=S	none
O=S(=O)(NCc1csc(-c2ccccc2)n1)c1ccc(Cl)s1	tim23-1 inh 53 | tim23-1 confirm 45
O=C1/C(=C/c2cccc(Br)c2)SC(=S)N1/N=C/c1cc([N+](=O)[O-])ccc1O	tim23-1 inh 82 | tim23-1 confirm inactive
Cc1cc2oc(=O)cc(-c3ccccc3)c2c(C)c1-c1ccc(O)cc1	tim23-1 inh 60.6 (no result: NLRP3 yeast inh, SKKanGAS inh) | tim23-1 confirm 48.0
O=C(OCc1c(-c2ccccc2)ncc2ccccc12)c1ccco1	tim23-1 inh 55.0 (no result: SKKanGAS inh) | tim23-1 confirm inactive
Fc1ccc(/C=N/n2c(C3CCCCC3)n[nH]c2=S)cc1	tim23-1 inh 71.1 | tim23-1 confirm inactive
CC(C)Oc1cccc(C(=O)NC(=S)Nc2ccccc2)c1	tim23-1 inh 51 | tim23-1 confirm inactive
O=C(Nc1ccncc1)c1cc2ccccc2cc1O	none
O=[N+]([O-])c1ccc2nc(Cl)nc(-c3ccccc3)c2c1	tim23-1 inh 54 | tim23-1 confirm 48
COc1ccc(S(=O)(=O)Nc2nnc(Cc3ccc(OC)c(OC)c3)s2)cc1	none
CCNC(=S)N/N=C/c1cc(C)ccc1C	none
O=C(COC(=O)C1CC2C=CC1C2)Nc1ccc([N+](=O)[O-])cc1 (stereo not given)	none (no result: SKKanGAS inh)
Nc1nc(-c2ccccc2)cs1	none
CCOC(=O)C1CCCN(C(=O)CCc2nnc(-c3ccc(C(C)=O)s3)o2)C1 (stereo not given)	none
CC(C)N(C(=S)Nc1cc(S(=O)(=O)N2CCOCC2)ccc1Cl)c1ccccc1	none
NC(=O)COC(=O)CCCc1c[nH]c2ccccc12	none
O=C(Nc1ccc(-c2cn3c(n2)SCC3)cc1)c1ccco1	tim23-1 inh 51 | tim23-1 confirm 44
CN(CC1CCCO1)S(=O)(=O)c1ccc(C(=O)Nc2ccccc2F)cc1 (stereo not given)	SKKanGAS inh inconclusive
CCn1c(O)c(C=NC2CCCC(C)C2C)sc1=S (stereo not given)	tim23-1 inh 51 | tim23-1 confirm 53
Cc1ccc(C(=O)N2CCSC2=S)cc1	tim23-1 inh 56 | tim23-1 confirm 51
CC(=O)c1ccc(N2CCN(C(=O)c3ccc(Br)cc3)CC2)c(F)c1	tim23-1 inh 57.1 | tim23-1 confirm inactive
COc1cccc(C(=O)Nc2ccccc2C(=O)N2CCCC2)c1	tim23-1 inh 94 | tim23-1 confirm inactive
O=C(Nn1cnc2ccccc2c1=O)c1ccc(Cl)c([N+](=O)[O-])c1	none
CCn1c(N2CCN(S(=O)(=O)c3ccc(OC)cc3)CC2)nc2ccccc21	tim23-1 inh 59.4 | tim23-1 confirm 44.4
Fc1ccc(CNc2nc(-c3cccnc3)nc3ccccc23)cc1	none
C[N+]1=C(/C=C/Nc2ccccc2Cl)C(C)(C)c2ccccc21	none
O=C(NC(=S)Nc1ccccc1N1CCOCC1)c1ccco1	tim23-1 inh 55 | tim23-1 confirm inactive
COc1cc(SC)ccc1C(=O)Nc1ccc2c(c1)CCC2	tim23-1 inh 51 | tim23-1 confirm 39
CC1(c2ccccc2Cl)NC(=O)N(CC(=O)Nc2ccc3c(c2)OCO3)C1=O (stereo not given)	none
COc1cccc(-n2nnnc2SCC(=O)N2CCCc3ccccc32)c1	tim23-1 inh 58 | tim23-1 confirm 54
COc1ccccc1CNC(=O)C1CCN(S(=O)(=O)c2ccc3c(c2)NC(=O)CO3)CC1	none
O=C(Cn1cc(C(F)(F)F)ccc1=O)NCc1ccc(F)cc1	none
Nc1nc(-c2cc(Cl)cc(Cl)c2OC(F)F)cs1	tim23-1 inh 61.1 | tim23-1 confirm 52.5
COc1ccccc1CNS(=O)(=O)c1ccc(-c2cnc(C3CC3)o2)cc1	none
CCN(CC)CCNC(=O)CNC(=O)c1nn(-c2ccc(OC)c(OC)c2)c(=O)c2ccccc12	none
O=C(Nc1ccc(Nc2ccccc2)cc1)c1ccccc1	tim23-1 inh 56 (no result: PfHsp90 set2) | tim23-1 confirm 60
COc1ccc(CC(=O)Nc2c3c(nn2-c2ccccc2C)CS(=O)C3)cc1 (stereo not given)	tim23-1 inh 97 | tim23-1 confirm inactive
O=C(Cc1cnc2ncnn2c1)N1CCc2c([nH]c3ccccc23)C1c1ccccn1 (stereo not given)	tim23-1 inh 58.9 | tim23-1 confirm inactive
